# D2 antagonist: HTS Assay for Allosteric Antagonists of the Human D2 Dopamine Receptor: Primary Screen for Antagonists | D(2) dopamine receptor (Homo sapiens), P14416 | HEK293 TREx D2 cells, calcium flux, dopamine EC80 | inhibition, % at 10 µM | 340,000 compounds, 2% hits; in the data active = inhibition above about 30%; inactive = below that, where a call was filed; note: 0% is about no effect
# Target sequence (P14416 whole entry, looked up): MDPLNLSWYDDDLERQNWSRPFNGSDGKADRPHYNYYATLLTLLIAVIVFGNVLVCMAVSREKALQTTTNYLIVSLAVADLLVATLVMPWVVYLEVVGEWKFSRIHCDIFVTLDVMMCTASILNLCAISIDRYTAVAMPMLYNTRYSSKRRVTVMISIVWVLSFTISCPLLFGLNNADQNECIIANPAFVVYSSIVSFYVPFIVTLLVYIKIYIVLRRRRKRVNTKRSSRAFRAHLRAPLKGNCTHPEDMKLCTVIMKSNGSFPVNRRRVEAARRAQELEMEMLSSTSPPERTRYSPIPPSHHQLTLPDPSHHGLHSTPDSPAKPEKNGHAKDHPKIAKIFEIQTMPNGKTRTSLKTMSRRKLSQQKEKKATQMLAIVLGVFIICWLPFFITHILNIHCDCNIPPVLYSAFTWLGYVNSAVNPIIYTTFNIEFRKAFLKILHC
#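 Tetracycline-induced HEK293 TREx cells expressing D2 receptor forced-coupled to calcium signalling, loaded with no-wash calcium dye. Compounds added and calcium flux read 180 s, then dopamine added at EC80 and read a further 180 s.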
# D2 PAM-1: HTS Assay for Positive Allosteric Modulators of the Human D2 Dopamine Receptor: Primary Screen for Potentiators. D(2) dopamine receptor (Homo sapiens), P14416. HEK293 T-REx D2, calcium flux, EC20 dopamine potentiation. potentiation, % at 10 µM. 340,000 compounds, 0.34% hits;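 active = potentiation over 3 SD above the plate norm, cut at about 30% in these data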; note: 0% is about no effect
#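 Potentiation of an EC20 dopamine calcium response measured kinetically over 180 s, after a preceding 180 s compound-only read flagging agonists. Cells: inducible Hek293 Trex D2 line, 4000/well, cultured overnight at 30 C before dye loading.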
# D2 ag-1: HTS Assay for Allosteric Agonists of the Human D2 Dopamine Receptor: Primary Screen for Agonists. D(2) dopamine receptor (Homo sapiens), P14416. HEK293 T-REx D2 cells, calcium flux agonist mode. activation, % at 2 µM. 340,000 compounds, 0.53% hits. AID 485358, 2010;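 active = activation over 3 SD above normal in the single-dose calcium agonist read, cut at about 30% in these data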; note: 0% is about no effect
#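 HEK293 Trex D2 cells, tetracycline-induced, o/n 30 C 5% CO2; no-wash Ca dye, RT 30–90 min; 10-cycle baseline, 23 nl cpd added, kinetic Ca read 180 s; agonist hits = positive Ca response.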
# D2 PAM-2: Beta-Arrestin HTS for Positive Allosteric Modulators of the Human D2 Dopamine Receptor: Potentiators | 360,000 compounds, 0.23% hits | potentiation, % (no concentration beside the values) | DiscoveRx D2 beta-arrestin cells, luminescence, 90 min; 100% = 57 uM dopamine signal | AID 624464, 2012 | D(2) dopamine receptor (Homo sapiens), P14416; in the data active = potentiation above about 50%
#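 D2 cells co-treated with compound plus 50 nM dopamine (EC20) for 90 min at 37 deg C to detect potentiation. Beta-arrestin recruitment was read as enzyme-fragment luminescence after 1 h at ambient temperature. Full response was set by 57 uM dopamine.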
# D2 ag-2: Beta-Arrestin HTS for Positive Allosteric Modulators of the Human D2 Dopamine Receptor: Agonists; D(2) dopamine receptor (Homo sapiens), P14416; 360,000 compounds, 0.084% hits; AID 624465, 2012; activation, % (test concentration not listed); DiscoveRx PathHunter D2 beta-arrestin, luminescence, 90 min; 100% = 57 uM dopamine signal; in the data active = activation above about 40%
#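 Agonist mode: compounds alone added to overnight-plated D2 PathHunter cells for 90 min at 37 C, with 57 uM final dopamine (EC100) defining full response. Beta-arrestin recruitment detected by chemiluminescent reagent, read after 1 h at ambient temperature.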
# LDHA block: qHTS assay for inhibitors of human lactate dehydrogenase; L-lactate dehydrogenase A chain (Homo sapiens), P00338; purified LDHA, NADH/diaphorase-resazurin fluorescence; hits give low values; activity change, % (values are at about 110 or 230 µM); 480,000 compounds, 0.15% hits; in the data active = activity change below about -30%;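 note: plate controls were DMSO wells for no effect and wells without enzyme for full effect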
#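 Remaining NADH was detected by diaphorase (0.133 mg/mL) converting 37 µM resazurin to fluorescent resorufin, read at 0 and 20 minutes. The preceding 5-minute room-temperature reaction used 2 nM LDHA, 0.2 mM sodium pyruvate and 0.06 mM NADH at pH 7.4.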
# Active calls of the source: *; · = no result given. In the library only some 2.1% were active in any assay of this set; here they are far more common.
SMILES,D2 antagonist,D2 PAM-1,D2 ag-1,D2 PAM-2,D2 ag-2,LDHA block
Clc1ccc(OCc2nnc(-c3ccccc3Br)o2)cc1,36.4*,-1.2,0.5,0.4,-0.8,-13.4
Cc1ccc(CSCCNC(=O)c2ccc(C)cc2)cc1,31.9*,-21.4,-2.5,-8.5,-2.3,-3.4
O=C(Nc1ccc2c(c1)OCO2)c1cnn2cccnc12,68.9*,28.2,-0.3,-4.7,-1.1,0.4
COc1ccc(S(=O)(=O)c2c(C)c(C)n(C(C)C)c2NC(=O)C2CC2)cc1,·,·,·,·,·,9.1
COC(=O)COc1ccc2oc(=O)cc(-c3cc4cccc(OC)c4o3)c2c1,46.0*,0.6,0.1,3.6,-0.3,0.2
COc1ccc(Cc2nc(-c3ccncc3)no2)cc1,-20.5,4.7,-0.6,51.1*,-1.3,-2.5
CN=c1scc(-c2ccccc2F)n1/N=C/c1ccc(O)c(O)c1O,-0.3,2.3,0.5,172.5*,180.3*,19.1
Cc1ccc(-c2nc(Cn3cnc4sccc4c3=O)co2)c(C)c1,·,·,·,·,·,-1.1
COc1ccc(CCNC(=O)c2ccc(S(=O)(=O)N(C)c3ccccc3)cc2)cc1OC,-7.9,·,5.4,1.8,-0.1,0.8
O=C(Nc1ccccc1C(=O)NC1CC1)c1cnc2ccccc2n1,·,·,·,·,·,28.1
Cc1cccc2c(C(=O)O)cc(-c3ccccc3)nc12,·,·,·,·,·,2.8
Cc1nn(-c2ccccc2)c(C)c1NC(=O)COC(=O)[C@@H](NC(=O)c1ccccc1)C(C)C,35.9*,-5.2,-0.6,6.0,-2.2,-2.7
Cc1ccc(C(=O)NNC(=O)c2ccc(S(=O)(=O)N3CCCCC3)cc2)cc1,·,·,·,-9.7,-0.6,-31.9*
Cc1c(C(=O)N2CCCCC2)c(S(=O)(=O)NCc2ccc(Cl)cc2)c(C)n1C,48.3*,7.8,0.7,-0.7,-3.0,1.7
CCN(CC)S(=O)(=O)c1ccc(-c2nc(C#N)c(NC3CC3)o2)cc1,·,·,·,·,·,-9.3
CC(Oc1ccc(C=Nc2ccc(N3CCOCC3)cc2)cc1)C(=O)O (stereo not drawn),·,·,·,·,·,28.4
COC(=O)CN1CCN(C(c2ccccc2)c2ccccc2)CC1,4.6,4.7,0.7,-15.6,-2.1,1.4
CC1=CC(C)C(COC(=O)C[N+]2(C)CCOCC2)C(C)C1 (stereo not drawn),·,·,·,·,·,-11.6
Cc1ccc(C)c(/C=C(/C#N)S(C)(=O)=O)c1,·,·,·,·,·,-1.9
S=c1[nH]nc(-c2cc(-c3ccccc3)n[nH]2)n1/N=C/c1ccc(Br)s1,-1.5,6.7,0.3,-15.1,-4.9,-42.7*
O=C(O)c1ccc(Br)cc1C(=O)O,·,·,·,·,·,6.7
CCCC[n+]1ccn(-c2nc3c([N+](=O)[O-])cccc3n2C)c1,34.1*,-7.6,0.3,-68.9,-6.9,-9.3
CCn1c(C)nc2cc(C(=O)N/N=C/c3ccc(O)c(O)c3O)ccc21,-5.6,-6.9,31.8*,15.6,0.5,31.6
S=C(NCc1ccco1)N1CCN(c2nc(-c3ccccc3)cs2)CC1,-13.6,4.7,1.1,-10.3,-2.0,-7.7
CCN(CC(=O)Nc1ccc2c(c1)OCCO2)C(=O)COc1cc(C)ccc1Cl,33.2*,1.4,-0.7,-11.6,-4.7,-3.5
CC(C(=O)N1CCN(Cc2ccccc2)CC1)n1ncn2cccc2c1=O (stereo not drawn),48.5*,-15.6,9.5,-2.6,-1.8,-0.1
COc1cc(C(=O)NCC(=O)N/N=C(\C)Cc2ccccc2)cc(OC)c1OC,-7.9,36.9*,0.0,-8.3,2.0,-11.3
Cc1ccccc1NC(=O)Cc1nc(COC(=O)COc2ccccc2C(C)C)cs1,28.9,5.0,1.7,-0.8,-3.0,-2.1

# High-throughput results (PubChem)
